# Screens from PubChem.
# D2 PAM-1: HTS Assay for Positive Allosteric Modulators of the Human D2 Dopamine Receptor: Primary Screen for Potentiators. D(2) dopamine receptor (Homo sapiens), P14416. HEK293 T-REx D2, calcium flux, EC20 dopamine potentiation. potentiation, % at 10 µM. 0.34% of 340,000 active. AID 485347, 2010;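 active means potentiation over 3 SD above the plate norm, cut at about 30% in these data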; further: 0% is about no effect
# Target sequence (P14416 whole entry, looked up): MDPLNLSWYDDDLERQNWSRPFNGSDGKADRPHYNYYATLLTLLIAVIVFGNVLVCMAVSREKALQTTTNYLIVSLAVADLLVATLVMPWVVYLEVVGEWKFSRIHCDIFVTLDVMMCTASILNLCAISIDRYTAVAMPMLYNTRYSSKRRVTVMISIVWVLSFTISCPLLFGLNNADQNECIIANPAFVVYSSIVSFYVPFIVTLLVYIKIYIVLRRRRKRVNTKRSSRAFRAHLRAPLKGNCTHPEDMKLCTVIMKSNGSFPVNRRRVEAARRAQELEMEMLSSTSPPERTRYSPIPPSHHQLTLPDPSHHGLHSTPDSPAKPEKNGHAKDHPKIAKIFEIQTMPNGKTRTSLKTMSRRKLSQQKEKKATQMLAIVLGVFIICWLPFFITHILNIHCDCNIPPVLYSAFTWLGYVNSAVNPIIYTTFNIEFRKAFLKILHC
#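 Potentiation of an EC20 dopamine calcium response measured kinetically over 180 s, after a preceding 180 s compound-only read flagging agonists. Cells: inducible Hek293 Trex D2 line, 4000/well, cultured overnight at 30 C before dye loading.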
# D2 PAM-2: Beta-Arrestin HTS for Positive Allosteric Modulators of the Human D2 Dopamine Receptor: Potentiators | potentiation, % (no concentration beside the values) | DiscoveRx D2 beta-arrestin cells, luminescence, 90 min; 100% = 57 uM dopamine signal | 0.23% of 360,000 active | D(2) dopamine receptor (Homo sapiens), P14416; in the data active means potentiation above about 50%; inconclusive means mostly about 30% to 49%
#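 D2 cells co-treated with compound plus 50 nM dopamine (EC20) for 90 min at 37 deg C to detect potentiation. Beta-arrestin recruitment was read as enzyme-fragment luminescence after 1 h at ambient temperature. Full response was set by 57 uM dopamine.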
# D2 ag-1: Beta-Arrestin HTS for Positive Allosteric Modulators of the Human D2 Dopamine Receptor: Agonists | activation, % (test concentration not listed) | 0.084% of 360,000 active | DiscoveRx PathHunter D2 beta-arrestin, luminescence, 90 min; 100% = 57 uM dopamine signal | AID 624465, 2012; in the data active means activation above about 40%; inconclusive means between about 15% and that limit
#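 Agonist mode: compounds alone added to overnight-plated D2 PathHunter cells for 90 min at 37 C, with 57 uM final dopamine (EC100) defining full response. Beta-arrestin recruitment detected by chemiluminescent reagent, read after 1 h at ambient temperature.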
# D2 ag-2: HTS Assay for Allosteric Agonists of the Human D2 Dopamine Receptor: Primary Screen for Agonists. D(2) dopamine receptor (Homo sapiens), P14416. activation, % at 2 µM. HEK293 T-REx D2 cells, calcium flux agonist mode. 0.53% of 340,000 active;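 active means activation over 3 SD above normal in the single-dose calcium agonist read, cut at about 30% in these data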; further: 0% is about no effect
#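 Agonism is scored from calcium flux in a force-coupled, inducible HEK293 cell line expressing D2, read kinetically for 180 s after compound addition against dopamine controls.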
# D2 antag: HTS Assay for Allosteric Antagonists of the Human D2 Dopamine Receptor: Primary Screen for Antagonists | D(2) dopamine receptor (Homo sapiens), P14416 | HEK293 TREx D2 cells, calcium flux, dopamine EC80 | inhibition, % at 10 µM | 2% of 340,000 active | AID 485344, 2010; in the data active means inhibition above about 30%; inactive means below that, where a call was filed; further: 0% is about no effect
#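 HEK293 T-REx D2 cells, tet-induced, calcium dye no-wash. Cpd pintool add, 180 s kinetic, then EC80 DA, 180 s kinetic. Ca flux read.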
# * hit, by the source's call; ? = inconclusive; . = no result given. In the library only some 2.4% were active in any assay of this set; here they are far more common.
SMILES,D2 PAM-1,D2 PAM-2,D2 ag-1,D2 ag-2,D2 antag
COc1ccc(CN2C3CCCC2CC(NC(=O)Nc2cccc(C)c2)C3)cc1 (configuration not stated),-10,-48,-1,0,9
CC(C)COC(=O)N(C)C[C@@H]1OCc2cnnn2CCCC(=O)N([C@H](C)CO)C[C@@H]1C,.,1,-2,.,.
CC1=C(C(=O)Nc2ccccc2C)C2(CCCCC2)C(C(N)=O)C(=S)N1 (configuration not stated),0,-5,-5,1,38*
O=C(CCN=C1NS(=O)(=O)c2ccccc21)OCc1nnc(-c2ccc([N+](=O)[O-])cc2)o1,.,69*,14,.,.
CN1CCN(C(c2ccc(F)cc2)c2nnnn2Cc2cccs2)CC1 (configuration not stated),.,-18,-5,.,.
CCOc1cc(/C=N\NC(=O)OC(C)(C)C)ccc1OC(=O)c1ccco1,-3,-9,-1,-2,31*
Cc1ccccc1CS(=O)(=O)CCC(=O)NCCCN1CCN(c2ccccc2F)CC1,-25,-28,5,43*,55*
Cc1ccc(N(C(=O)c2snc(C(N)=O)c2N)C(C(=O)NCC2CCCO2)c2ccc(C)o2)c(C)c1 (configuration not stated),2,-3,-2,-2,-8
CC(C)[C@H](Nc1ccc(S(=O)(=O)N2CCOCC2)cc1[N+](=O)[O-])C(=O)OCC(N)=O,-1,-1,1,0,0
CCC1C(=O)N=C(SCC(=O)Nc2cccc3ccccc23)NC1=O (configuration not stated),-9,4,-1,0,6
Cc1ccc(S(=O)(=O)NNC(=O)CCC(=O)Nc2ccc(C)c(C)c2)cc1,10,-29,-12,1,32*
CNS(=O)(=O)c1ccc(N=Cc2c(C)[nH]n(-c3ccc(C)cc3C)c2=O)cc1,-7,1,-3,1,42*
CCCn1c(N)c(Sc2ccccc2)c(=O)n(CCC)c1=O,-8,1,-1,0,49*
CCOC(=O)c1cnc2c(ccc3ccccc32)c1Nc1ccccc1O,-7,.,.,0,.
CCc1ccccc1NS(=O)(=O)c1ccc2c(c1)OCC(C(=O)N1CCCC1)O2 (configuration not stated),.,.,.,-1,.
Fc1ccc(CN2CCC(Cc3ccccc3)CC2)cc1F,-16,-6,0,0,-18
COc1ccc(C(=O)NCCn2cc(SCc3c(F)cccc3Cl)c3ccccc32)cc1,5,.,.,.,.
CCN1CCN(c2nc(-c3ccccc3)c3ccccc3n2)CC1,-23,-24,-3,0,59*
COc1ccccc1C(=O)NCCC(=O)N(C)CC(=O)Nc1c(Cl)cccc1Cl,5,-10,1,2,-8
COc1ccc(-n2ncc(C(=O)Nc3cccc(C(F)(F)F)c3)c2C2CCN(C(=O)OC(C)(C)C)CC2)cc1,-6,.,.,1,.
COc1ccc(NC(=O)Cn2nc(C)c3nn(-c4ccc(Cl)cc4)c(C)c3c2=O)cc1,9,.,.,0,.
COc1cc(OC)c2ccc(=O)oc2c1C(CCN1CCCC(C)C1)c1ccc2c(c1)OCO2 (configuration not stated),-18,-22,-2,-1,83*
COc1ccc(CNC(=O)Cn2ccc3cc(S(=O)(=O)N4CCCCC4)ccc32)c(OC)c1,2,.,.,1,.
Cc1ccccc1OCC(=O)OCC(=O)Nc1ccc(Cl)cn1,-12,-4,-3,1,31*
COc1ccccc1NC(=O)NCC(=O)Nc1ccc(F)c(F)c1,.,-12,-2,.,.
SMILES,D2 PAM-1,D2 PAM-2,D2 ag-1,D2 ag-2,D2 antag
COc1ccc(S(=O)(=O)N(C)C)cc1NC(=O)CCCSc1ccccc1,.,-19,-4,-1,48*
CCCCNC(=O)CC(NS(=O)(=O)c1ccc(C)cc1)c1ccco1 (configuration not stated),-1,1,-4,1,-8
CCCCN(C)C(=O)c1ccc(S(=O)(=O)N2CCOCC2)cc1,3,0,-2,0,33*
CC(Oc1ccc(F)cc1)C(=O)Nc1cc(S(=O)(=O)N2CCCCC2)ccc1N1CCOCC1 (configuration not stated),2,3,0,0,37*
O=C(c1ccc([N+](=O)[O-])cc1)N1CCN(C(=O)c2cccs2)CC1,-5,-8,0,.,.
O=C1CC(=O)Nc2cc(S(=O)(=O)Nc3cccc(C(F)(F)F)c3)ccc2N1,1,8,2,0,30*
CCC(=O)N1CCc2cc(S(=O)(=O)NCCC(=O)Nc3cccc(SC)c3)ccc21,2,.,.,0,.
